The campaign covered roughly 360,000 compounds. About 2,400 (0.67%) were called active. The sample as a whole holds a higher share of actives than the screen did. Values without a mark were called inactive.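 The calls were made as follows: active = inhibition above about 55% (limit read from the data); inconclusive = no clear call, values can overlap the other calls; inactive = the rest.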
Assay: LAMP-1 surface exposure blockers, TALL-104 cells – cell-based, flow cytometry, MLPCN library, primary screen (AID 651702)
Settings: TALL-104 LAMP-1 surface exposure, at 10 µM, stronger effect = higher value, cells stimulated with thapsigargin and PMA
CCc1ccc(C2N3CC4([N+](=O)[O-])CN2CC([N+](=O)[O-])(C3)C4(C)C)cc1 (stereo not given) gave an inhibition of -2%.
With COC(=O)C1=C(C)N(Cc2ccccc2)C(=NCCCOC(C)C)N[C@H]1c1ccccc1 the inhibition was -2.7%.
In the case of CCOc1ccc(OCC)c(NC(=O)CSc2nnc(Cn3cnc4ccccc43)n2C)c1, the inhibition is reported as 0.1%.
COc1ccc(-c2[nH]ncc2CN(C)Cc2c(C)n[nH]c2C)c(OC)c1 gave an inhibition of -1.2%.
With C#CCOc1ccc(/C=C2/C(=O)ON=C2C)cc1OCC the inhibition was -12.5%.
CCOC(=O)Cc1csc(NC(=O)CSc2nnc(-c3cccnc3)n2Cc2ccco2)n1 showed an inhibition of 1%.
In the case of CN1C(C(=O)NCC2CC2)CC2Cn3c(nc4ccccc43)C21 (stereo not given), the inhibition is reported as -1.8%.
Compound Brc1ccc2c(c1)[C@H]1OCC[C@H]1[C@@H](c1cccs1)N2 has an inhibition of 1%.
Work on CC(=O)N1CCc2cc(S(=O)(=O)Nc3ccccc3N3CCN(C)CC3)ccc21 yielded an inhibition of 3.6%.
Compound O=C(CN1C(=O)NC2(CCCCCC2)C1=O)NCc1cccs1 has an inhibition of -5.2%.
COc1ccc(N=Nc2c(-c3ccc(OC)cc3)[nH]oc2=O)cc1 gave an inhibition of -8.4%.
With CCNC(=O)C1(C)CCCN(C(=O)c2c(C)noc2C)C1 (stereo not given) the inhibition was -7.3%.
Nc1ccn(CC(=O)N2CCN(c3ccccn3)CC2)c(=O)n1 gave an inhibition of 6.5%.
In the case of O=C(NCc1ccccc1)c1onc(CSc2nc3ccccc3[nH]2)c1C(=O)NCc1ccccc1, the inhibition is reported as -2.7%.
Cc1cccc(N2CCN(C(=O)c3cccc(N4C(=O)C5C6C=CC(C6)C5C4=O)c3)CC2)c1C (stereo not given) gave an inhibition of -1.1%.
CCCCN1CC(COCc2ccccc2)OCCS1(=O)=O (stereo not given) showed an inhibition of -5.6%.
In the case of CN1C(=O)/C(=C\c2ccc(-c3ccccc3)o2)SC1=S, the inhibition is reported as 66.7% (active).
Compound Cc1ccc(S(=O)(=O)N2CCC(=O)N([C@H](COCc3ccccc3)C(C)C)CC2)cc1 has an inhibition of -7.5%.
Work on Cc1ccccc1CSc1nnc(CCCCCNC(=O)OC(C)(C)C)o1 yielded an inhibition of -4.6%.
COc1cc(C(=O)NCc2nnc(SCC(=O)Nc3nc4ccc(C)cc4s3)o2)cc(OC)c1OC gave an inhibition of -6.4%.
CCOC(=O)C1(C)CCCN(C(=O)c2ccc(N(C)C)cc2)C1 (stereo not given) gave an inhibition of -2.4%.
With COc1cccc(-c2sc3ccc(OC)cc3c2-c2ccc(OCCN3CCCCC3)cc2)c1 the inhibition was 14.7%.
Compound Cc1ccc(C2(c3ccc(C)cc3)NC(=O)N(Cc3c(C)noc3C)C2=O)cc1 has an inhibition of 4.4%.
Work on Cc1nc2nc(SCC(=O)c3ccccc3)[nH]c2cc1Br yielded an inhibition of -2.1%.
In the case of COc1ccc(/C=C(\C#N)c2c[nH]c3ccccc23)cc1, the inhibition is reported as 90.4% (active).
For CS(=O)(=O)N(Cc1ccc(Cl)cc1)c1ccc(C(=O)NCCSCc2ccco2)cc1, the inhibition was 95.2% (active).
With CCCCc1ccc(NC(=S)NCCCN2CCOCC2)cc1 the inhibition was 67% (active).
COc1cc(NC(=O)COC(=O)c2cc(S(=O)(=O)N3CCOCC3)ccc2F)cc(OC)c1 gave an inhibition of -1.4%.
For COc1ccc(-c2csc(Nc3ccc(O)cc3)n2)cc1, the inhibition was 67.8% (active).
COc1ccc(C(O)c2nc(-c3ccc(OC)nc3)cs2)cc1 (stereo not given) gave an inhibition of -0.4%.
Compound NS(=O)(=O)c1cc(Cl)c(Cl)c(S(N)(=O)=O)c1 has an inhibition of 0.8%.
With CC(C)Cc1nnc(NC(=O)CN2C(=O)NC3(CCCCC3)C2=O)s1 the inhibition was -0.9%.
With CCC(C(=O)NCc1cccnc1)n1nc(C)c2sc3ccccc3c2c1=O (stereo not given) the inhibition was 5.3%.
Work on COc1ccc(NC(=O)C(c2ccncc2)n2c(=O)c(-c3cc4ccccc4[nH]3)nc3ccccc32)cc1 (stereo not given) yielded an inhibition of 19.8%.
With COc1cccc(COc2ccc(N(C)S(=O)(=O)c3ccccc3)cc2)c1 the inhibition was 72% (active).
With CCOc1ccc(S(=O)(=O)N2CCN=C2Cc2ccccc2)cc1C the inhibition was 1.2%.
Compound O=C(O[C@@H]1[C@H](Cc2ccccc2)NS(=O)(=O)[C@H]2C[C@@H]3C=C[C@]12O3)c1ccccc1Br has an inhibition of -3.7%.
For CCn1c(-c2ccoc2C)n[nH]c1=S, the inhibition was 0.6%.
With CCOC(=O)C1(CCOc2ccccc2)CCN(Cc2cc(OC)c(O)cc2Cl)CC1 the inhibition was 84.5% (active).
In the case of CCN1CCN(CCNC(=O)c2ccc(/C=C3/Sc4ccccc4N(Cc4cccc(C)c4)C3=O)cc2)CC1, the inhibition is reported as 86.2% (active).
C/C(=N\NC(=O)c1ccc(C)cc1)C1C(=O)c2ccccc2C1=O showed an inhibition of -2.2%.
For COc1ccccc1CC(NC(C)=O)C(=O)NC1CCN(C(=O)Nc2ccccc2Cl)CC1 (stereo not given), the inhibition was 6.8%.
For NC(=O)CCCC1=NS(=O)(=O)c2ccccc2N1, the inhibition was -3.9%.
Compound Cc1nn(-c2ncc(C(F)(F)F)cc2Cl)c(=O)n1-c1ccccc1 has an inhibition of -0.5%.
For CC1CCCCC1NC(=O)Cn1c(=O)cnc2ccccc21 (stereo not given), the inhibition was 25.2%.
For CCOC(=O)CSc1nc2c(sc(=S)n2CCc2ccccc2)c(=O)n1Cc1ccco1, the inhibition was 55.7% (active).
For COc1ccc(Oc2cn[nH]c2-c2ccc(OC)cc2O)cc1, the inhibition was 60.1% (active).
Compound Cc1ccc2oc(C(=O)N3CCN(C)C[C@@H]3C(C)C)c(C)c2c1 has an inhibition of 1.3%.
Cc1ccc2nc(COc3ccc(N(C)S(=O)(=O)c4ccccc4)cc3)cc(=O)n2c1 showed an inhibition of 2%.
COc1ccc(OC)c(NC(=O)CN(Cc2ccc(Cl)cc2)S(C)(=O)=O)c1 gave an inhibition of 6.3%.
Compound COc1cccc2oc(CCc3ccccc3)cc(=O)c12 has an inhibition of -4.5%.
For Cc1cccc2sc(N(CCCN(C)C)C(=O)CCS(=O)(=O)c3ccccc3)nc12, the inhibition was 90.8% (active).
O=S(=O)(c1cccc2nonc12)N1CCN(c2cccc(Cl)c2)CC1 showed an inhibition of -11.1%.
Work on Cc1ccc([N+](=O)[O-])c(OCCCNCC(C)O)c1 (stereo not given) yielded an inhibition of 0%.
In the case of CCCCC[C@H](C)N1C[C@@H](COCc2ccccc2)Oc2cc(N3CC[C@@H](N(C)C)C3)ccc2S1(=O)=O, the inhibition is reported as 56.2% (active).
With CC(=O)c1cccc(-c2cnc3c(NC=O)cc(-c4ccccc4Oc4ccccc4)cn23)c1 the inhibition was 13.9%.
CSc1ncccc1C(=O)OCC(=O)N1CCOCC1 showed an inhibition of 0.7%.
Compound CC1(C2CC2)NC(=O)N(CC(=O)N2CCN(c3ccccc3F)CC2)C1=O (stereo not given) has an inhibition of 2%.
Compound CCCCN1C(=O)/C(=C(/C#N)C(N)=O)c2ccccc21 has an inhibition of -1.7%.
For CC(=O)c1c(C)[nH]c(C(=O)COC(=O)c2cccc(S(=O)(=O)N(C)c3ccccc3)c2)c1C, the inhibition was 75.4% (active).
Compound O=C(O)c1cc(S(=O)(=O)N(Cc2ccccc2)c2ccccc2)ccc1Cl has an inhibition of -1%.
For COc1ccc(CCNC(=O)CN(c2ccccc2)S(C)(=O)=O)cc1, the inhibition was 10.8%.
In the case of Cc1ccc(-c2ccnc3nc(Sc4ncc(C(F)(F)F)cc4Cl)nn23)cc1, the inhibition is reported as 67.5% (active).
Compound CCOC(=O)C1(CCOC)CCN(Cc2cc3ccccc3s2)CC1 has an inhibition of 0.4%.
COc1ccccc1CNC(=O)c1cc(-c2cc(Cl)ccc2C)n[nH]1 gave an inhibition of 2.8%.
For COC(=O)C1=C(C(=O)OC)C(c2cc([N+](=O)[O-])ccc2O)c2sc(=O)[nH]c2S1 (stereo not given), the inhibition was 7.4%.
Work on CCO/C=C1\C(=O)N(c2ccc(OCC)cc2)C(=O)c2ccccc21 yielded an inhibition of -2.4%.
Compound O=C(Nc1ccccc1)c1ccccc1Br has an inhibition of -1.5%.
For COc1ccc(-c2c(C#Cc3ccccc3)c3ccccc3n2C)cc1, the inhibition was -3.3%.
Work on CCOC(=O)C1(C)CCCN(C(=O)c2cccc(Cl)c2)C1 (stereo not given) yielded an inhibition of 1.7%.
Compound CC(=O)c1c(C)[nH]c(C(=O)OCC(=O)Nc2c(C)cccc2C)c1C has an inhibition of 2.6%.
With COc1cccc(CNc2nc(NCc3cccs3)nc3ccsc23)c1 the inhibition was 21%.
For O=C(NC(=O)c1ccccc1N1CCCCC1)Nc1ccc(Br)cc1, the inhibition was 84.6% (active).
Cc1c(NC(=O)c2cc(-c3ccc(Cl)s3)nc3ccccc23)c(=O)n(-c2ccccc2)n1C gave an inhibition of 8.8%.
Compound CCN1C(=O)[C@H]2[C@@H](c3ccc(SC4CCCCC4)c(OC)c3)N[C@@](Cc3ccccc3)(C(=O)OC)[C@H]2C1=O has an inhibition of -2.9%.
Compound Cn1c(=O)c2c(n(Cc3ccccc3)c1=O)NC(=O)C2CC(=O)N1CCc2ccccc2C1 (stereo not given) has an inhibition of 5.7%.
In the case of O=C(NCCc1c[nH]c2ccccc12)C1CCN(Cc2ccc(Br)cc2)CC1, the inhibition is reported as 77% (active).
For CCOC(=O)C1C(C)C(C(C)(C)C)N(S(=O)(=O)c2ccc(C)cc2)C1c1ccccc1 (stereo not given), the inhibition was -9.6%.
In the case of Cc1ccc(S(=O)(=O)N2CCN(C(=O)c3cc(S(=O)(=O)N4CCOCC4)ccc3F)CC2)cc1, the inhibition is reported as -3%.
With Oc1ccc2ccccc2c1N=Nc1nccs1 the inhibition was 61.9% (active).
Compound O=C(CN1C(=O)NC2(CCc3ccccc32)C1=O)NC1CCCCC1 (stereo not given) has an inhibition of -1.5%.
O=c1cc(CO)oc(C(Nc2cccc(C(F)(F)F)c2)c2ccccn2)c1O (stereo not given) showed an inhibition of 1.7%.
Compound CC(C)(C)c1cc2cccnc2n1Cc1ccccc1 has an inhibition of 0%.
O=C(Cc1coc2ccc3ccccc3c12)NCc1cccs1 gave an inhibition of -2.5%.
For COc1ccc(CCNC(=O)COC(=O)c2cc(=O)c3ccccc3o2)cc1, the inhibition was -2.7%.
For O=C(NCC(F)(F)F)Nc1nnc(C(F)(F)F)s1, the inhibition was 4.2%.
For CCCCn1c(-c2cccc(C)c2)nc2cc3[nH]c(=O)c(C(C)C)nc3cc21, the inhibition was 7.2%.
For CC(=O)Nc1ccc(NC(=O)CN2CCCC(C)C2)c(Cl)c1 (stereo not given), the inhibition was 1.3%.
For O=C(/C=C/Sc1ncn[nH]1)c1ccc(Cl)cc1, the inhibition was 69% (active).
With CC(=O)Nc1ccc(-c2csc(NC(=O)Nc3ccccc3)n2)cc1 the inhibition was 104% (active).

— PubChem BioAssay AID651702 (NMMLSC, 2012)
